Results: PubChem BioAssay (NCI)
Compounds without any hit were thinned out: in the full panel of roughly 83,000, 20% have a hit.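 Single-concentration screen, 48 h exposure, 96-well plates. Endpoint: percent growth. Below 10 = active.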 A number with no mark means an inactive call. Activity calls are given as the source filed them.

Test system: A549/ATCC NSCLC
Assay: NCI-60 one-dose screen, 48 h (100 = growth as untreated, 0 = no growth, -100 = all killed)
Settings: 10 µM unless noted

For `N#CSc1c[nH]c2cccc(/C=C/C(=O)/C=C(O)/C=C/c3cccc4[nH]cc(SC#N)c34)c12`, the growth was -69.7% (active).
For `Cc1nc2sc(C(=O)Nc3cccc(Br)c3C)c(N)c2cc1C(O)c1ccccc1` (stereo unspecified), the growth was 9.65% (active).
`COc1ccc(-c2ccc(-c3ccc(C(=N)N)nc3)s2)cc1Cl` was tested, and the growth was -32.3% (active).
For `Cc1ccc(-c2nc(N3CCNCC3)c3oc(-c4ccc(C)cc4)nc3n2)cc1`, the growth was -83.3% (active).

Going from `COCCn1cc(-c2csc(-c3c[nH]c4ccc(Br)cc34)n2)c2cccnc21` to `CNC(=O)c1cc(Oc2ccc3c(c2)sc2nc(-c4ccc(OC)cc4)cn23)ccn1`, the growth falls from 23.1% to 15.9%.

First: N#CC1CCc2c(c(-c3ccc4nc(N)sc4c3)nc3ccc4[nH]ncc4c23)C1 (stereo unspecified)
Second: O=c1nc(-c2ccccc2)c2cc(-c3ccc(C(F)(F)F)nc3)ccc2[nH]1
The growth of the first is lower: 46% for the first, 111% for the second.

First: NS(=O)(=O)c1ccc(-c2cc(-c3nnc(SCC(=O)Nc4ccc(C(=O)/C=C/c5ccc(Cl)cc5)cc4)n3-c3ccccc3)c3ccccc3n2)cc1
Second: O=C(/C=C/c1ccccc1)c1ccc(Nc2nc(Nc3ccc(F)cc3)nc(Nc3ccc(Cl)cc3)n2)cc1
The growth of the first is lower: 95% for the first, 112% for the second.

Compared with `O=C(Nc1cc(Cl)ccc1O)c1cccc(Nc2ccnc(C(F)(F)F)c2)c1`, `CC(C)(C)n1cc(-c2ccnc(NCCCNS(=O)(=O)c3ccc(C(F)(F)F)cc3)c2)c(-c2cccc(F)c2)n1` is higher in growth: 37.1% for the first, 64.1% for the second.

First: CC/C(Cc1ccccc1)=C(\c1ccc(OCCCN(C)C)cc1)c1ccc(OC(=O)NCc2ccccc2)cc1
Second: CN(C)S(=O)(=O)Oc1ccc(-c2sc3cc(OS(=O)(=O)N(C)C)ccc3c2C(=O)c2ccc(OCCN3CCCCC3)cc2)cc1
The growth of the first is higher: 61.9% for the first, 52.7% for the second.

First: Clc1c(Cl)[n+](Cc2ccc3ccccc3c2)cn1Cc1ccc2ccccc2c1
Second: COc1ccc(Cn2cc3c(c2-c2ccccc2)CCc2cnoc2-3)cc1
The growth of the first is higher: 52.5% for the first, 20.5% for the second.

Going from `CSC(SC)=C(C#N)c1nc2ccccc2s1` to `O=C1Nc2c(C(=O)O)cccc2/C1=N/c1n[nH]c(=S)s1`, the growth rises from 74.8% to 85.5%.

Going from `O=C(CN1CCCCCC1)Nc1nc2ccc(NCc3ccc(Cl)cc3)cc2s1` to `CC1=C(C(=O)Nc2nc(-c3ccc(Cl)cc3)cs2)[C@H](c2ccc(O)cc2)NC(=O)N1`, the growth falls from 98.7% to 95.1%.

Compared with `CCC1S/C(=N\N=C(\C)c2cc3cc(Cl)ccc3o2)N(c2ccccc2)C1=O` (stereo unspecified), `O=C1/C(=C\c2ccccn2)c2ccccc2N1c1c(Cl)cccc1Cl` is lower in growth: 132% for the first, 50.3% for the second.

Compared with `Cc1ccc(C)c(/C=C2\CN(C(=O)OC(C)(C)C)C/C(=C\c3cc(C)ccc3C)C2=O)c1`, `Cn1c(=O)c2[nH]c(SCC(=O)Nc3ccc(C(=O)/C=C/c4ccccc4Cl)cc3)nc2n(C)c1=O` is higher in growth: 80.5% for the first, 86.7% for the second.

Going from `COc1ccc(-c2n[nH]c(=O)c3nc(NC(=S)Nc4ccc(Oc5ccccc5)cc4)sc23)cc1` to `COC(=O)c1ccc(NC(=O)Nc2ccc(C(=O)OC)cc2)cc1`, the growth rises from 86.7% to 94.7%.

Going from `Cc1ncc(C(=O)Nc2ccc(CN3CCN(C)CC3)c(C(F)(F)F)c2)cc1C#Cc1cnc(N)c2ncccc12` to `C#CCOc1cccc(-c2ncnc3cc(NC(=O)C=C)ccc23)c1`, the growth rises from 21.2% to 44.5%.

Compared with `COc1ccc(/C=C/C(c2cc(OC)c(OC)c(OC)c2)n2ccnc2)cc1O` (stereo unspecified), `COc1cc(/C=N/Nc2ccc(Br)cc2)cc(OC)c1OC` is higher in growth: 29.1% for the first, 54.9% for the second.

Compared with `C=C1C(=O)O[C@H]2[C@H]1CC/C(COC(=O)/C=C/C(=O)OC/C1=C/CC[C@@]3(C)O[C@H]3[C@H]3OC(=O)C(=C)[C@@H]3CC1)=C\CC[C@@]1(C)O[C@@H]21`, `O=C(Cn1nnc2ccccc21)N/N=C/c1c[nH]c2ccccc12` is lower in growth: 88.6% for the first, 49% for the second.

Compared with `O=c1ccc(=O)n(-c2nc(-c3ccc([N+](=O)[O-])cc3)cs2)[nH]1`, `O=S(=O)(NCCCNc1nccc(-c2c(-c3cccc(F)c3)nc3occn23)n1)c1ccc(F)cc1` is lower in growth: 88.9% for the first, 31.1% for the second.

Going from `CCCCCCCCCCCCCCCCCC1=NC(C)(C)CN1CC(C)O` (stereo unspecified) to `COc1ccc2c(c1)/C(=N/c1n[nH]c(=S)s1)C(=O)N2`, the growth rises from 19.1% to 83.7%.
